Binding signal data for 1 sequence are collected here from article PMC7862700, “An all-to-all approach to the identification of sequence-specific readers for epigenetic DNA modifications on cytosine”.

What all share (assay): DAPPL (digital affinity profiling via proximity ligation, sequencing); 10 mM Tris-HCl pH 7.5, 50 mM NaCl, 1 mM DTT, 4% glycerol, room temperature, 30 min; GST-TFs on glutathione beads, 16-mer random dsDNA library, 0.1% formaldehyde crosslink after washing; high values mean tight binding
Conditions in all cases: protein: recombinant; tags: N-terminal GST; dsDNA, one strand shown

In assay [1] the target is T1, FLI1 (Homo sapiens, UniProt Q01543 1-452).
T1 sequence: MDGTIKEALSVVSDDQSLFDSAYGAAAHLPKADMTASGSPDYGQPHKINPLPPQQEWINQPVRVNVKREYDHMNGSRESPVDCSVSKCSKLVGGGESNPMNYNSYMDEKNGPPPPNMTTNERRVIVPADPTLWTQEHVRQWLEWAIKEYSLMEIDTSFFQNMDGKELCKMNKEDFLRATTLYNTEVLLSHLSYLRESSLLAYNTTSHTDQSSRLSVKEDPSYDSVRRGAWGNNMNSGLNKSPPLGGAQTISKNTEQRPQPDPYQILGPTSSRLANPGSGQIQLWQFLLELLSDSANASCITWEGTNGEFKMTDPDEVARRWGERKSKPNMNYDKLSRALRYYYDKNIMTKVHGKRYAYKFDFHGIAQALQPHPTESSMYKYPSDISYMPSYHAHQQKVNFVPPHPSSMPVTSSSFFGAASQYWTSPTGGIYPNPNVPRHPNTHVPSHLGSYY
In a few lines:
(§1)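 Sequencing on an Illumina NextSeq500 followed washing, crosslinking with 0.1% formaldehyde, proximity ligation (BsaI/T4 ligase, 1 h, 37 °C) and PCR amplification of pools that had been incubated for 30 min at room temperature with 200 nmole of a random double-stranded 16-mer DNA library in Tris/NaCl/DTT/glycerol buffer. Each pool held DNA-barcoded human transcription factors, expressed in yeast as GST fusions and captured on glutathione beads, plus a tag-only sample. Binding signal is a hexamer's read frequency for a factor divided by its frequency in the tag-only sample.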

For assay [2], the target named is T2, ELK1 (Homo sapiens, UniProt P19419 1-428).
T2 sequence: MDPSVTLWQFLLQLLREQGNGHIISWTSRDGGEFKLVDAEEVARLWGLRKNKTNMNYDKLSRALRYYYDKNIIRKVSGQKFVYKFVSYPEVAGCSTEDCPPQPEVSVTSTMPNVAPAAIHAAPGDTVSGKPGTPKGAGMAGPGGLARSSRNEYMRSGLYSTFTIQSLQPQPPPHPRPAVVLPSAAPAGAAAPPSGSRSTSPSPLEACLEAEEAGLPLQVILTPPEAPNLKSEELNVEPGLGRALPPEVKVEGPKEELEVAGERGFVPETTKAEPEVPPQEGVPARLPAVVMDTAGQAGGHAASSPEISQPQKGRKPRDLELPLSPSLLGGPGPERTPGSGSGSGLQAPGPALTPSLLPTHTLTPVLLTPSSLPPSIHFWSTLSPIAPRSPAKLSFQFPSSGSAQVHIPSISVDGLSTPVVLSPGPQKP
An outline of the steps: as §1

Assay [3] addresses T3, GABPA (Homo sapiens, UniProt Q06546 1-454).
T3 sequence: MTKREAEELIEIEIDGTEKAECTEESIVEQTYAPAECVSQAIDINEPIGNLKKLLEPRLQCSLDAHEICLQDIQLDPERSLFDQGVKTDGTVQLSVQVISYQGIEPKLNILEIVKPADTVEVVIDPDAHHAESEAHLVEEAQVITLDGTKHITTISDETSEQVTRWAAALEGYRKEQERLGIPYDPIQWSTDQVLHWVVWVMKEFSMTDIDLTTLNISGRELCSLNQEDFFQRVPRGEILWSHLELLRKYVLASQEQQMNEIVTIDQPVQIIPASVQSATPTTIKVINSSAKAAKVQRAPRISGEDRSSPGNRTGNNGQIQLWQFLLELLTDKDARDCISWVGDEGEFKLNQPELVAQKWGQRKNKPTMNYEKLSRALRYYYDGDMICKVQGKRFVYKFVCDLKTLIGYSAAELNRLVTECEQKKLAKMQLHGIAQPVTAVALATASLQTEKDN
In a few lines: as §1

Assay [4] deals with T4, ERG (Homo sapiens, UniProt P11308 1-479).
T4 sequence: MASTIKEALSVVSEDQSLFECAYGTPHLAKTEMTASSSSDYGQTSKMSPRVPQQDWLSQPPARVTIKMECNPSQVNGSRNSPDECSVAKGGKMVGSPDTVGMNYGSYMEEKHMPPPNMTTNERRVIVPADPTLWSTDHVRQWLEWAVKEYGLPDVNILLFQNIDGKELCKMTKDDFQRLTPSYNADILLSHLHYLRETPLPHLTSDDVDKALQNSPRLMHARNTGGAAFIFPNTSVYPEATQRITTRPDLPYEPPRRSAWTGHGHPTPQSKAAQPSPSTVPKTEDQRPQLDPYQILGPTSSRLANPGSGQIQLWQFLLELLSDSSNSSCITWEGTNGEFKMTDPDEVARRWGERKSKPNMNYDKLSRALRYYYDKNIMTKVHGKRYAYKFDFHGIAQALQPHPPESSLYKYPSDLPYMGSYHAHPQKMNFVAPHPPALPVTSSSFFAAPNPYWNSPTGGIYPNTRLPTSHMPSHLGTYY
An outline of the steps: as §1

Assay [5] has as its target ELF1 (Homo sapiens, UniProt P32519 1-619). An outline of the steps:
as §1

Assay [6] concerns the target T5, EHF (Homo sapiens, UniProt Q9NZC4 1-300).
T5 sequence: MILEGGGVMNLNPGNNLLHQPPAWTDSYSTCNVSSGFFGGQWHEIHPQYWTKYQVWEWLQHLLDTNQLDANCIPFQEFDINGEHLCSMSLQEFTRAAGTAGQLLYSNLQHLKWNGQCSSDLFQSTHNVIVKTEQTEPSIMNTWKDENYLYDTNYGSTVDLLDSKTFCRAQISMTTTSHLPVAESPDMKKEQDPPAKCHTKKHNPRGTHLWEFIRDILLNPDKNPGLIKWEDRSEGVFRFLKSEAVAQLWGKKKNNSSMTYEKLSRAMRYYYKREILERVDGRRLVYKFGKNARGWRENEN
In a few lines: as §1

The target of assay [7] is SPIB (Homo sapiens, UniProt Q01892 1-262). An outline of the steps: as §1
For assay [8], the target named is T6, FEV (Homo sapiens, UniProt Q99581 1-238).
T6 sequence: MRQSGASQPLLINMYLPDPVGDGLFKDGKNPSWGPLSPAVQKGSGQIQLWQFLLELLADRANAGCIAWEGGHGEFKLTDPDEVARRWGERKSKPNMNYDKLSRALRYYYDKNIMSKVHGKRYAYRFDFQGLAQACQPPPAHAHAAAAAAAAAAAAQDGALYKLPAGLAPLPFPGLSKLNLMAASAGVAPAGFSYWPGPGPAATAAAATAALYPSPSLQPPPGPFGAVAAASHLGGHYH
In a few lines:
as §1

Assay [9] addresses ETV5 (Homo sapiens, UniProt P41161 1-510). In a few lines: as §1
Assay [10] has as its target T7, SPIC (Homo sapiens, UniProt Q8N5J4 1-248).
T7 sequence: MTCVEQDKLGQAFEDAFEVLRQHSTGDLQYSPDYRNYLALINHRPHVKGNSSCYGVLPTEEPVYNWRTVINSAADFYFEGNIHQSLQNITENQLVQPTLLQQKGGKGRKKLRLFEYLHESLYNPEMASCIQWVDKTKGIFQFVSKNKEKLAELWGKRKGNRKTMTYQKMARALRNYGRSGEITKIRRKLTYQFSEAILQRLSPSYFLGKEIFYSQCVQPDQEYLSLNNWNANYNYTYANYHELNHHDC
In a few lines:
as §1

For assay [11], the target named is ELF4 (Homo sapiens, UniProt Q99607 1-663). In a few lines:
as §1

Assay [12] concerns the target T8, ERF (Homo sapiens, UniProt P50548 1-548).
T8 sequence: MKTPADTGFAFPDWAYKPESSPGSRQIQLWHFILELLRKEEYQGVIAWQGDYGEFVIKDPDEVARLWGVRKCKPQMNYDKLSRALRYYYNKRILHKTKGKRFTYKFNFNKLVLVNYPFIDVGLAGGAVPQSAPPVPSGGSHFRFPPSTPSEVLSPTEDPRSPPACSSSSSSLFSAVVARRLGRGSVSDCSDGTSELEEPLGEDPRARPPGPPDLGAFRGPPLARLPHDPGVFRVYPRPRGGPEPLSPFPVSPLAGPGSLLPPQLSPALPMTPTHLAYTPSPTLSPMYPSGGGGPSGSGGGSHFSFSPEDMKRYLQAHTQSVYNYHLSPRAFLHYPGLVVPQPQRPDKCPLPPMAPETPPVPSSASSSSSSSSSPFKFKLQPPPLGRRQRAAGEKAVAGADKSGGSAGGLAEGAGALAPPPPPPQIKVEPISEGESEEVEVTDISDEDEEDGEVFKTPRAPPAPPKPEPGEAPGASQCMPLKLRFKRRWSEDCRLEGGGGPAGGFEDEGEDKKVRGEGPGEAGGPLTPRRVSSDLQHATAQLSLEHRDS
In a few lines: as §1

The target in assay [13] is T9, ETV3L (Homo sapiens, UniProt Q6ZN32 1-361).
T9 sequence: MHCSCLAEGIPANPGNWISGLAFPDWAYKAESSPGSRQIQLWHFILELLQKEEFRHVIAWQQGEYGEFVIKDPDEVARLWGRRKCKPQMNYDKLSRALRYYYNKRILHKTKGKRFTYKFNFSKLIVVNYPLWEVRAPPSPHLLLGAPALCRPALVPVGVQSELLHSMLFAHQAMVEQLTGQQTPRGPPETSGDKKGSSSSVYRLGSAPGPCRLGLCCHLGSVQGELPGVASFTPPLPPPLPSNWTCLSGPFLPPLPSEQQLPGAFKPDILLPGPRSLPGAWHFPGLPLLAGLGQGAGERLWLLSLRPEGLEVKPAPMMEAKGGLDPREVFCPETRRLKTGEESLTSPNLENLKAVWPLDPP
An outline of the steps: as §1

Assay [14] concerns the target T10, ETS2 (Homo sapiens, UniProt P15036 1-469).
T10 sequence: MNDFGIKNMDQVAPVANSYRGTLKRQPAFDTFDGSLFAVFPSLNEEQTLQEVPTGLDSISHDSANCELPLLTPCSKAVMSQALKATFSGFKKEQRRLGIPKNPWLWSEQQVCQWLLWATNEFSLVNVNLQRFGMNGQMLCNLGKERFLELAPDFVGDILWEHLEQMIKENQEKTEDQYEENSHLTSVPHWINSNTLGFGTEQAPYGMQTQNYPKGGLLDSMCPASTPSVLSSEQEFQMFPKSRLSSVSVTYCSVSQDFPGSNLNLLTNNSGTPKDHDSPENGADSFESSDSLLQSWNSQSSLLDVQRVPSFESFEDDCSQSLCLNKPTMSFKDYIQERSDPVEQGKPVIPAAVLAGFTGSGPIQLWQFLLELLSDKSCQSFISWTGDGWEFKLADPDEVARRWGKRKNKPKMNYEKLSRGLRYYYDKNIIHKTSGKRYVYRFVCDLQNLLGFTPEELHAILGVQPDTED
An outline of the steps:
as §1

The target of assay [15] is T11, ELF5 (Homo sapiens, UniProt Q9UKW6-2 1-255).
T11 sequence: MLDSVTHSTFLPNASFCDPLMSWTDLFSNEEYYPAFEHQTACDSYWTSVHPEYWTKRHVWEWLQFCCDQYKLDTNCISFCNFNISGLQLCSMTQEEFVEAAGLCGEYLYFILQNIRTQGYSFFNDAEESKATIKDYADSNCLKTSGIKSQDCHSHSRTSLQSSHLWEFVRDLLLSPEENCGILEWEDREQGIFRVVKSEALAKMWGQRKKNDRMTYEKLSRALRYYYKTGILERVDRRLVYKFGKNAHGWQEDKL
In a few lines: as §1

Assay [16] deals with T12, ETV3 (Homo sapiens, UniProt P41162-2 1-143).
T12 sequence: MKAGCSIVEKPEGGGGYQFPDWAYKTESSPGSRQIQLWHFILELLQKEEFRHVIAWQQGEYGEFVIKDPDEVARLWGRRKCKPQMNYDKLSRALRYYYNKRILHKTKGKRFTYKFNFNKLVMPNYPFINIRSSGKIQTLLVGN
In a few lines:
as §1

Assay [17] addresses ETV6 (Homo sapiens, UniProt P41212 1-452). In a few lines:
as §1

ELF1, sequence (P32519 whole entry): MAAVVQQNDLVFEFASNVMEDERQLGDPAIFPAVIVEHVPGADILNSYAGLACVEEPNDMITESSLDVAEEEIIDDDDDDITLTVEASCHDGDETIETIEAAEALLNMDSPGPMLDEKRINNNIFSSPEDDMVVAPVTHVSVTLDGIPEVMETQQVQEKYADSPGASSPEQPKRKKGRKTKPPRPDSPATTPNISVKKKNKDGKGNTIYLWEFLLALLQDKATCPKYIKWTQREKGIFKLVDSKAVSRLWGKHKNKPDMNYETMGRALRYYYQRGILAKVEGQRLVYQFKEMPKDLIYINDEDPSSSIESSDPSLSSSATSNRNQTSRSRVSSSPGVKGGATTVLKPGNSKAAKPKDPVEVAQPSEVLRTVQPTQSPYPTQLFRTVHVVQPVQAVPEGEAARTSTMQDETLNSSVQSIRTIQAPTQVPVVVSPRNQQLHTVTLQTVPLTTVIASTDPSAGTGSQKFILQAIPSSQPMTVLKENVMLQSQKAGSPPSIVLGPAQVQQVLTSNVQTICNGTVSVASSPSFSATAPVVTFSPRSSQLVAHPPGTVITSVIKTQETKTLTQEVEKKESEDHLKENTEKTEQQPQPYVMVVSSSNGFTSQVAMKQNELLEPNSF
ETV6, sequence (P41212 whole entry): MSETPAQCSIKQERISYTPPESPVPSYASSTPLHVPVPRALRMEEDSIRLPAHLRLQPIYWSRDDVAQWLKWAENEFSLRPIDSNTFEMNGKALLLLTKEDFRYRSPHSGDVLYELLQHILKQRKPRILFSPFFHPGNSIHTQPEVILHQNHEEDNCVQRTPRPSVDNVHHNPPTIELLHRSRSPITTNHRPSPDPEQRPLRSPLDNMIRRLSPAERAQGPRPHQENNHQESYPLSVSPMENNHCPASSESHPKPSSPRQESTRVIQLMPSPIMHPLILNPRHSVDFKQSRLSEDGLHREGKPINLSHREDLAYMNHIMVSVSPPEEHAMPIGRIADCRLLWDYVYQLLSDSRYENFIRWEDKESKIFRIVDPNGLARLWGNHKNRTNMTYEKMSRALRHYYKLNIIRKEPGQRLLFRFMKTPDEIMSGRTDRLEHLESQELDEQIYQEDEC
ETV5, sequence (P41161 whole entry): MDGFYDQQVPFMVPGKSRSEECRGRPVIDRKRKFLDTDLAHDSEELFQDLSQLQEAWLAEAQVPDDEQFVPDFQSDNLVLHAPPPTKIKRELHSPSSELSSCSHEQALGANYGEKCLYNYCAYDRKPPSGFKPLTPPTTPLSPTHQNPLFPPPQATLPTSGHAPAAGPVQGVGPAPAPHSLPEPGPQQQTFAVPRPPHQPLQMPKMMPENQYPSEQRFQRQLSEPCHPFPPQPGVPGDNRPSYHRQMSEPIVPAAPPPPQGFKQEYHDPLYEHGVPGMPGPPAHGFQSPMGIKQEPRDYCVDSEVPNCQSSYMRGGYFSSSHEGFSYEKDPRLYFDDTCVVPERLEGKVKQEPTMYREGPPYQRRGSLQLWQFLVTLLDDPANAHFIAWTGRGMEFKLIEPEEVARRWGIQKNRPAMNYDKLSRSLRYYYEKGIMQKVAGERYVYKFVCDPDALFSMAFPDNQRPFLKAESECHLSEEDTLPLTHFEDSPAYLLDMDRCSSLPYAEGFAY
ELF4, sequence (Q99607 whole entry): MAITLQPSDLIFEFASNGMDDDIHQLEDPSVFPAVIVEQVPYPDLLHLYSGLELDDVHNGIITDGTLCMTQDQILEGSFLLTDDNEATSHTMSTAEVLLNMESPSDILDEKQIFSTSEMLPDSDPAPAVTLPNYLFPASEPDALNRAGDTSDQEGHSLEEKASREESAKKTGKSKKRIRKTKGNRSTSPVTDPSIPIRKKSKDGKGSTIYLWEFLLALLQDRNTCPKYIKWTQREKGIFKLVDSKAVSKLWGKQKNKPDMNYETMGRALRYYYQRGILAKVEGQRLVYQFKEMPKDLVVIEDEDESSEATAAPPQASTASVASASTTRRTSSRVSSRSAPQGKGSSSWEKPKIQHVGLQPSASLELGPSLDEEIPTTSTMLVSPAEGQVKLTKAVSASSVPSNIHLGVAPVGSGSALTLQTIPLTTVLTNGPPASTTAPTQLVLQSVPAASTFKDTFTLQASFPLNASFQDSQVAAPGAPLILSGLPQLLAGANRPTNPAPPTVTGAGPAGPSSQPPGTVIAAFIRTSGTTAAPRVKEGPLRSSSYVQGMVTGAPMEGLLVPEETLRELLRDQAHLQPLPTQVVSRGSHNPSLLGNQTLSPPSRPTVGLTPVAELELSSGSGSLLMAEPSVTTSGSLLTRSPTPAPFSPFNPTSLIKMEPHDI
SPIB, sequence (Q01892 whole entry): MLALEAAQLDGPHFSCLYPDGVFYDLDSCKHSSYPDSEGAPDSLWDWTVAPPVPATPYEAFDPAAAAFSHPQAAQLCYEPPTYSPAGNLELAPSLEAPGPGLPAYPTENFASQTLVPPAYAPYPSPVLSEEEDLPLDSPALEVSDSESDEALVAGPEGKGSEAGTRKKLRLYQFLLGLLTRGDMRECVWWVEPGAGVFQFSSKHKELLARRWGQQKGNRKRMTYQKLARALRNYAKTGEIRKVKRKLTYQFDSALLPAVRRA

For CCGCTG, the binding signal in assay [1] is 1.13 fold enrichment (6-mer frequency, TF over GST control); in assay [2], 1.03 fold enrichment (6-mer frequency, TF over GST control); in [3], 1.02 fold enrichment (6-mer frequency, TF over GST control); in [4], 1.05 fold enrichment (6-mer frequency, TF over GST control); in [5], 1 fold enrichment (6-mer frequency, TF over GST control); in [6] it was 1.05 fold enrichment (6-mer frequency, TF over GST control). For the same sequence, the binding signal in [7] is 1.07 fold enrichment (6-mer frequency, TF over GST control); in assay [8] it was 1.11 fold enrichment (6-mer frequency, TF over GST control); in assay [9], 1.06 fold enrichment (6-mer frequency, TF over GST control); in [10] it was 1.08 fold enrichment (6-mer frequency, TF over GST control); in [11] it was 1.06 fold enrichment (6-mer frequency, TF over GST control); in [12] it was 1.03 fold enrichment (6-mer frequency, TF over GST control). Besides, the binding signal in [13] was 1.04 fold enrichment (6-mer frequency, TF over GST control); in assay [14], 1.06 fold enrichment (6-mer frequency, TF over GST control); in assay [15], 1.03 fold enrichment (6-mer frequency, TF over GST control); in [16] it was 1.08 fold enrichment (6-mer frequency, TF over GST control); in assay [17] it was 1.11 fold enrichment (6-mer frequency, TF over GST control).
